The whole screen tested about 5,500 compounds, of which about 2,000 (36%) were called active. Not shown: some 18% with an inconclusive outcome. Some of the results follow. Unmarked numbers belong to inactive results. Rule as the data show it: active = normalized growth mostly below about 0.91 (no sharp cut-off); inconclusive = no clear call, values can overlap the other calls; inactive = mostly above about 0.92.
Assay: chemical genetic growth profiling, strain panel (AID 1159580);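 also: tested at 20 µM; growth read once vehicle control cultures reached saturation at 30 °C; 1 = growth at the plate median or of vehicle wells; lower values mean less growth of the strain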
Conditions: growth OD

For `CN(Cc1cnc2nc(N)nc(N)c2n1)c1ccc(C(=O)NC(CCC(=O)O)C(=O)O)cc1` (stereo unspecified), the normalized growth (S. cerevisiae deletion strains, locus YJR066W, strain TOR1, active compounds read low) was 0.0866 (active), the normalized growth (S. cerevisiae deletion strains, locus YKL009W, strain mrt4, active compounds read low) was 0.527 (active) and the normalized growth (S. cerevisiae deletion strains, locus YKL068W, active compounds read low) was 0.513 (active). For the same compound, the normalized growth (S. cerevisiae deletion strains, locus YKL085W, strain MDH1 (second series), active compounds read low) was 0.311 (active), the normalized growth (S. cerevisiae deletion strains, locus YKL085W, strain MDH1, active compounds read low) was 0.311 (active) and the normalized growth (S. cerevisiae deletion strains, locus YKL160W, strain elf1, active compounds read low) was 0.94. The normalized growth (S. cerevisiae deletion strains, locus YKR001C, strain vps1, active compounds read low) was 0.953, the normalized growth (S. cerevisiae deletion strains, locus YKR026C, strain gcn3, active compounds read low) was 0.934 and the normalized growth (S. cerevisiae deletion strains, locus YKR091W, strain srl3, active compounds read low) was 0.94. The normalized growth (S. cerevisiae deletion strains, locus YLL001W, strain dnm1, active compounds read low) was 0.873 (active), the normalized growth (S. cerevisiae deletion strains, locus YLL026W, active compounds read low) was 0.935 and the normalized growth (S. cerevisiae deletion strains, locus YLL041C, strain sdh2, active compounds read low) was 0.955. The normalized growth (S. cerevisiae deletion strains, locus YLR027C, strain aat2, active compounds read low) was 0.94, the normalized growth (S. cerevisiae deletion strains, locus YLR039C, strain RIC1, active compounds read low) was 0.909 and the normalized growth (S. cerevisiae deletion strains, locus YLR058C, strain SHM2, active compounds read low) was 0.99. For the same compound, the normalized growth (S. cerevisiae deletion strains, locus YLR102C, strain apc9, active compounds read low) was 0.993, the normalized growth (S. cerevisiae deletion strains, locus YLR113W, strain HOG1, active compounds read low) was 0.247 (active) and the normalized growth (S. cerevisiae deletion strains, locus YLR221C, strain rsa3, active compounds read low) was 0.816 (active). For the same compound, the normalized growth (S. cerevisiae deletion strains, locus YLR258W, strain gsy2, active compounds read low) was 0.923, the normalized growth (S. cerevisiae deletion strains, locus YLR262C, strain YPT6 (second series), active compounds read low) was 0.952 and the normalized growth (S. cerevisiae deletion strains, locus YLR262C, strain YPT6, active compounds read low) was 0.958. For the same compound, the normalized growth (S. cerevisiae deletion strains, locus YLR268W, strain sec22, active compounds read low) was 0.984, the normalized growth (S. cerevisiae deletion strains, locus YLR320W, strain mms22, active compounds read low) was 0.789 (active) and the normalized growth (S. cerevisiae deletion strains, locus YLR330W, strain CHS5, active compounds read low) was 0.973. It also gave a normalized growth (S. cerevisiae deletion strains, locus YLR342W, strain FKS1 (second series), active compounds read low) of 1.01, a normalized growth (S. cerevisiae deletion strains, locus YLR342W, strain FKS1, active compounds read low) of 0.928 and a normalized growth (S. cerevisiae deletion strains, locus YLR357W, strain rsc2, active compounds read low) of 0.943. For the same compound, the normalized growth (S. cerevisiae deletion strains, locus YLR370C, strain arc18, active compounds read low) was 0.877 (active), the normalized growth (S. cerevisiae deletion strains, locus YLR371W, strain rom2, active compounds read low) was 1.01 and the normalized growth (S. cerevisiae deletion strains, locus YLR384C, strain iki3, active compounds read low) was 0.88 (active). The normalized growth (S. cerevisiae deletion strains, locus YLR418C, strain cdc73, active compounds read low) was 0.96, the normalized growth (S. cerevisiae deletion strains, locus YML016C, strain PPZ1, active compounds read low) was 1.01 and the normalized growth (S. cerevisiae deletion strains, locus YML032C, strain rad52, active compounds read low) was 0.986. The normalized growth (S. cerevisiae deletion strains, locus YML120C, strain ndi1, active compounds read low) was 0.813 (active), the normalized growth (S. cerevisiae deletion strains, locus YML124C, strain tub3, active compounds read low) was 0.974 and the normalized growth (S. cerevisiae deletion strains, locus YMR058W, strain fet3, active compounds read low) was 0.893 (active). It also gave a normalized growth (S. cerevisiae deletion strains, locus YMR078C, strain ctf18, active compounds read low) of 0.986, a normalized growth (S. cerevisiae deletion strains, locus YMR125W, strain sto1, active compounds read low) of 0.95 and a normalized growth (S. cerevisiae deletion strains, locus YMR129W, active compounds read low) of 0.948. For the same compound, the normalized growth (S. cerevisiae deletion strains, locus YMR205C, strain PFK2, active compounds read low) was 0.948, the normalized growth (S. cerevisiae deletion strains, locus YMR223W, strain ubp8, active compounds read low) was 0.953 and the normalized growth (S. cerevisiae deletion strains, locus YMR231W, strain pep5, active compounds read low) was 0.923 (active). It also gave a normalized growth (S. cerevisiae deletion strains, locus YMR263W, strain SAP30, active compounds read low) of 0.987, a normalized growth (S. cerevisiae deletion strains, locus YMR307W, strain GAS1, active compounds read low) of 1.02 and a normalized growth (S. cerevisiae deletion strains, locus YNL067W, strain RPL9B, active compounds read low) of 0.963. It also gave a normalized growth (S. cerevisiae deletion strains, locus YNL071W, strain lat1, active compounds read low) of 0.961, a normalized growth (S. cerevisiae deletion strains, locus YNL153C, strain GIM3, active compounds read low) of 0.974 and a normalized growth (S. cerevisiae deletion strains, locus YNL175C, strain NOP13, active compounds read low) of 0.975. For the same compound, the normalized growth (S. cerevisiae deletion strains, locus YNL183C, strain NPR1, active compounds read low) was 0.112 (active), the normalized growth (S. cerevisiae deletion strains, locus YNL197C, strain WHI3, active compounds read low) was 0.976 and the normalized growth (S. cerevisiae deletion strains, locus YNL209W, strain ssb2, active compounds read low) was 0.913 (active). For the same compound, the normalized growth (S. cerevisiae deletion strains, locus YNL224C, strain SQS1, active compounds read low) was 0.977, the normalized growth (S. cerevisiae deletion strains, locus YNL233W, strain BNI4, active compounds read low) was 0.98 and the normalized growth (S. cerevisiae deletion strains, locus YNL248C, strain rpa49, active compounds read low) was 0.925. For the same compound, the normalized growth (S. cerevisiae deletion strains, locus YNL250W, strain rad50, active compounds read low) was 0.195 (active), the normalized growth (S. cerevisiae deletion strains, locus YNL271C, strain bni1, active compounds read low) was 0.291 (active) and the normalized growth (S. cerevisiae deletion strains, locus YNL298W, strain CLA4, active compounds read low) was 0.385 (active). For the same compound, the normalized growth (S. cerevisiae deletion strains, locus YNL307C, strain MCK1, active compounds read low) was 1.01, the normalized growth (S. cerevisiae deletion strains, locus YNL322C, strain KRE1 (second series), active compounds read low) was 0.512 (active) and the normalized growth (S. cerevisiae deletion strains, locus YNL322C, strain KRE1, active compounds read low) was 0.971. The normalized growth (S. cerevisiae deletion strains, locus YNR049C, strain mso1, active compounds read low) was 0.921, the normalized growth (S. cerevisiae deletion strains, locus YNR052C, strain pop2, active compounds read low) was 0.951 and the normalized growth (S. cerevisiae deletion strains, locus YOL012C, strain htz1) was 1.38. The normalized growth (S. cerevisiae deletion strains, locus YOL147C, strain pex11, active compounds read low) was 0.982, the normalized growth (S. cerevisiae deletion strains, locus YOR001W, strain rrp6, active compounds read low) was 0.929 and the normalized growth (S. cerevisiae deletion strains, locus YOR061W, strain CKA2, active compounds read low) was 0.99. For the same compound, the normalized growth (S. cerevisiae deletion strains, locus YOR069W, strain VPS5, active compounds read low) was 0.987, the normalized growth (S. cerevisiae deletion strains, locus YOR070C, strain gyp1, active compounds read low) was 0.934 and the normalized growth (S. cerevisiae deletion strains, locus YOR080W, strain dia2, active compounds read low) was 0.902 (active). The normalized growth (S. cerevisiae deletion strains, locus YOR083W, strain WHI5 (second series), active compounds read low) was 0.984, the normalized growth (S. cerevisiae deletion strains, locus YOR083W, strain WHI5, active compounds read low) was 0.908 and the normalized growth (S. cerevisiae deletion strains, locus YOR106W, strain vam3, active compounds read low) was 0.801 (active). For the same compound, the normalized growth (S. cerevisiae deletion strains, locus YOR136W, strain idh2, active compounds read low) was 0.995, the normalized growth (S. cerevisiae deletion strains, locus YOR144C, strain elg1, active compounds read low) was 0.975 and the normalized growth (S. cerevisiae deletion strains, locus YOR184W, strain ser1, active compounds read low) was 0.968. The normalized growth (S. cerevisiae deletion strains, locus YOR231W, strain MKK1, active compounds read low) was 0.193 (active), the normalized growth (S. cerevisiae deletion strains, locus YOR265W, strain rbl2, active compounds read low) was 0.911 (active) and the normalized growth (S. cerevisiae deletion strains, locus YOR270C, strain vph1, active compounds read low) was 0.957. For the same compound, the normalized growth (S. cerevisiae deletion strains, locus YOR290C, strain snf2, active compounds read low) was 0.845 (active), the normalized growth (S. cerevisiae deletion strains, locus YOR316C, strain cot1, active compounds read low) was 0.984 and the normalized growth (S. cerevisiae deletion strains, locus YPL051W, strain arl3, active compounds read low) was 0.984. The normalized growth (S. cerevisiae deletion strains, locus YPL078C, strain atp4, active compounds read low) was 0.947, the normalized growth (S. cerevisiae deletion strains, locus YPL106C, strain sse1, active compounds read low) was 0.947 and the normalized growth (S. cerevisiae deletion strains, locus YPL240C, strain hsp82, active compounds read low) was 0.957. The normalized growth (S. cerevisiae deletion strains, locus YPL256C, strain CLN2, active compounds read low) was 0.227 (active), the normalized growth (S. cerevisiae deletion strains, locus YPR119W, strain clb2, active compounds read low) was 0.989 and the normalized growth (S. cerevisiae deletion strains, locus YPR141C, strain kar3, active compounds read low) was 0.345 (active). The normalized growth (S. cerevisiae deletion strains, locus YPR163C, strain tif3, active compounds read low) was 0.985, the normalized growth (S. cerevisiae deletion strains, locus YPR167C, strain met16, active compounds read low) was 0.975 and the normalized growth (S. cerevisiae deletion strains, strain wtn01, active compounds read low) was 0.97. For the same compound, the normalized growth (S. cerevisiae strains, strain wild type, active compounds read low) was 0.973.

— PubChem BioAssay AID1159580 (chemical genetic matrix, 2015)
